“And” between values parts separate entries of the source, which are not always exact repeats. Equal entries are not always repeated. Records with an inconclusive call do not appear. The source made the active and inactive calls. Unless noted, calls follow the shape of the dose curve; as a rule, active = well fitted curve in the direction sought with a large enough effect in the repeat runs; inconclusive = weak or mixed curves; inactive = no such curve, though single readings can be large; an effect the other way counts as inactive or inconclusive.
What was measured:
[1] = molecular target: Estrogen receptor beta (Homo sapiens) (UniProt Q92731); assay: qHTS assay to identify small molecule agonists of the estrogen receptor beta (ER-beta) signaling pathway (AID 1259377; active = well fitted activation curve with a large enough effect in the signal ratio in the repeat runs, not every such curve was filed as active; the % refers to the signal ratio)
Estrogen receptor beta (Homo sapiens), sequence (Q92731 whole entry, looked up): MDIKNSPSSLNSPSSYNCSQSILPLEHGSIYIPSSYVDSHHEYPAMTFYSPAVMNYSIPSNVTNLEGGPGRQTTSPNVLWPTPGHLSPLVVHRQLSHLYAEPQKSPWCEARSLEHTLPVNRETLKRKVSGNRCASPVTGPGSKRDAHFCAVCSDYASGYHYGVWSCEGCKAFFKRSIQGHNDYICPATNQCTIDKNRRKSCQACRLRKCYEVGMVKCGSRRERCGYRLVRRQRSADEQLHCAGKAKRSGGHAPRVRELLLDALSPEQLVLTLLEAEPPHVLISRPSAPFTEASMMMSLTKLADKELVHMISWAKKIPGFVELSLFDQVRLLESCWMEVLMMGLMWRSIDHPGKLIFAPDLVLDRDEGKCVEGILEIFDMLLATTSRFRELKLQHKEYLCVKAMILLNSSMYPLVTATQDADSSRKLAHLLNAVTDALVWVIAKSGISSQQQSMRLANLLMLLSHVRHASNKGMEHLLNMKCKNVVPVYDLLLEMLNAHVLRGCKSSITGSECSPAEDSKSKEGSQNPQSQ
Outline: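 Ratiometric beta-lactamase FRET read-out came after 2 h substrate loading at room temperature. It followed 16 h compound treatment at 37C of GripTite HEK293T cells carrying a UAS-bla reporter, plated in 2% charcoal-stripped FBS medium.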

[2] = molecular target: Estrogen receptor beta (Homo sapiens) (UniProt Q92731); assay: qHTS assay to identify small molecule antagonists of the estrogen receptor beta (ER-beta) signaling pathway (AID 1259378; active = well fitted inhibition curve with a large enough effect in the signal ratio in the repeat runs, not every such curve was filed as active; the % refers to the signal ratio; also: potency is read from the fitted curve at half-maximal effect)
Outline: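 ER-beta-UAS-bla HEK293T (GripTite) cells in 2% charcoal-stripped FBS medium were preincubated 6 hr at 37C, dosed with compound, then stimulated with 1 nM E2 (final) for 16 hr; beta-lactamase reporter read by B/G FRET fluorescence after 2 hr substrate loading.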

[3] = qHTS assay to identify small molecule agonists of the androgen receptor (AR) signaling pathway in the presence of an antagonist - cell viability counter screen (AID 1259379); also: nearly all actives have a fitted effect of over 25% in size; also: potency is read from the fitted curve at half-maximal effect
Outline: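 Cytotoxicity is assessed by CellTiter-Fluor in MDA-kb2 cells carrying an MMTV-driven luciferase reporter. Cells receive 3.0uM nilutamide plus compounds at 15 concentrations and incubate 16 hr at 37C without CO2 before fluorescence reading.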

[4] = qHTS assay to identify small molecule agonists of the estrogen receptor beta (ER-beta) signaling pathway - cell viability counter screen (AID 1259380); also: nearly all actives have a fitted effect of over 30% in size; also: potency is read from the fitted curve at half-maximal effect
Outline: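 Cytotoxicity is measured in parallel with the reporter screen: after 16 hr compound exposure at 37C and a 2 hr LiveBLAzer step, CellTiter-Glo is added to the same ER-beta-UAS-bla HEK293T wells and luminescence read after 30 min.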

[5] = qHTS assay to identify small molecule antagonists of the estrogen receptor beta (ER-beta) signaling pathway - cell viability counter screen (AID 1259382); also: series mostly up to about 92 µM; nearly all actives have a fitted effect of over 55% in size
Outline: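 Cytotoxicity counter screen multiplexed with the beta-lactamase antagonist assay: GripTite HEK293T ER-beta-bla cells were treated 16 hr with test chemicals in the presence of 1nM 17-beta-estradiol, and viability was measured by CellTiter-Glo.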

[6] = qHTS assay to identify small molecule agonists of the estrogen receptor alpha (ER-alpha) signaling pathway in the presence of an antagonist - cell viability counter screen (AID 1259386);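 also: cells exposed to compounds for 22 h at 37 °C before the viability read; nearly all actives have a fitted effect of over 30% in size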; also: potency is read from the fitted curve at half-maximal effect
Outline: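 Cytotoxicity was measured in parallel with the ERE-luciferase agonist screen, in the same wells. The cells were VM7Luc4E2, which endogenously express ER-alpha, and treatment was with compounds plus 10.0nM ICI-182,780 for 22hr.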

[7] = molecular target: Progesterone receptor (Homo sapiens) (UniProt P06401); assay: qHTS assay to identify small molecule agonists of the progesterone receptor (PR) signaling pathway (AID 1346784; calls by dose curve; also: nearly all actives have a fitted effect of over 30% in size)
Progesterone receptor (Homo sapiens), sequence (P06401 whole entry, looked up): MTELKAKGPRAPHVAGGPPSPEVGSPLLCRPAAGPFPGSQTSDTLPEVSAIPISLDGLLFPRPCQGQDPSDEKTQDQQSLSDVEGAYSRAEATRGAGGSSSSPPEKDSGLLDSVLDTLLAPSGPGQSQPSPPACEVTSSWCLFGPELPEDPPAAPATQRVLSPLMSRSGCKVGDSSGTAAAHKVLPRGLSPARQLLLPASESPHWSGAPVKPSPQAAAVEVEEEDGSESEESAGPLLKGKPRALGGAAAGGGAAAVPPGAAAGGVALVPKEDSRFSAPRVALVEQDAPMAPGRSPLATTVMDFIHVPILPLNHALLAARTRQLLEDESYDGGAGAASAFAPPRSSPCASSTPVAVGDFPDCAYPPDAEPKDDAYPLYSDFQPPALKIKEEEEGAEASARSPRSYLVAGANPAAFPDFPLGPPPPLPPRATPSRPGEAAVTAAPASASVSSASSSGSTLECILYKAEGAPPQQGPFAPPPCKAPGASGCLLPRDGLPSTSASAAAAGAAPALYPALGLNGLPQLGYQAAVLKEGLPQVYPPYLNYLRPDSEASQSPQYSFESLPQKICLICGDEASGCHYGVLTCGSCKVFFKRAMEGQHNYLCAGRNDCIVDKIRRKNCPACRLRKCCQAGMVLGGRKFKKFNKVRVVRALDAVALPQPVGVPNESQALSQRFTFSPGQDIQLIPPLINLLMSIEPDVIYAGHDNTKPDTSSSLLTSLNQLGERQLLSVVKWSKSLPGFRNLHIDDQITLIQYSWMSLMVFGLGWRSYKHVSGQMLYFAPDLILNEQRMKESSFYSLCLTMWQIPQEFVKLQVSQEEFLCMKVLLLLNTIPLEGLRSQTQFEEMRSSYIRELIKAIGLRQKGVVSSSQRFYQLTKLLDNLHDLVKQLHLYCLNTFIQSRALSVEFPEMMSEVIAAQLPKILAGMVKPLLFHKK
Outline: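 Agonist qHTS: compounds pinned onto 3,000 PR-UAS-bla HEK 293T cells per well in charcoal-stripped serum medium, 16hr at 37C, then beta-lactamase activity measured by LiveBLAzer FRET fluorescence after 2 hours at room temperature.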

[8] = qHTS assay to identify small molecule antagonists of the progesterone receptor (PR) signaling pathway - cell viability counter screen (AID 1346798); also: nearly all actives have a fitted effect of over 50% in size; also: potency is read from the fitted curve at half-maximal effect
Outline: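 Cytotoxicity read as CellTiter-Glo luminescence (30 min, room temperature) in the same wells as the beta-lactamase readout. HEK293T PR-UAS-bla cells in charcoal-stripped 2% FBS received compound and R5020, then 16 h at 37C, 5% CO2.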

[9] = qHTS assay to identify small molecule antagonists of the TGF-beta/Smad signaling pathway - cell viability counter screen (AID 1346824); also: nearly all actives have a fitted effect of over 50% in size
Outline: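 SBE-bla HEK 293T cells were plated overnight at 37 C, then given compounds in DMSO plus TGF-beta1 (added as 0.25 ng/mL solution) for 5 hr. After the bla read, CellTiter-Glo was added to the same wells and luminescence read after 30 min at room temperature.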

[10] = qHTS assay to identify small molecule agonists of the TGF-beta/Smad signaling pathway - cell viability counter screen (AID 1346829); also: top concentration of the series differs between compounds; nearly all actives have a fitted effect of over 45% in size
Outline: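 After overnight seating at 37 C and 5% CO2, reporter cells got compounds for 5 hr and FRET substrate for 2 hr; cell viability then came from CellTiter-Glo luminescence.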

[11] = qHTS assay to identify small molecule agonists of the TGF-beta/Smad signaling pathway (AID 1346859; active = well fitted activation curve with a large enough effect in the signal ratio in the repeat runs, not every such curve was filed as active; the % refers to the signal ratio; also: series mostly up to about 77 µM)
Outline: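 Fluorescence (ex 405 nm; em 460 and 530 nm) was read 2 h after LiveBLAzer FRET substrate at RT. The preceding compound treatment of overnight-plated SBE-bla HEK293T cells lasted 5 h at 37 C.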

[12] = Human pregnane X receptor (PXR) small molecule agonists, qHTS cell viability counter screen (AID 1346977); also: nearly all actives have a fitted effect of over 50% in size; also: potency is read from the fitted curve at half-maximal effect
Outline: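 Same-well viability read: CellTiter-Fluor added after 23 hr compound exposure, fluorescence measured 1 hr later. Cells were PXR-Luc HepG2 seeded at 2,000/well in 5% charcoal-stripped FBS medium, rested 5 hr before dosing at 37 C.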

[13] = molecular target: Estrogen receptor (Homo sapiens) (UniProt P03372); assay: qHTS assay to identify small molecule agonists of the estrogen receptor alpha (ER-alpha) signaling pathway in the presence of an antagonist (AID 1259383; calls by dose curve; also: top concentration of the series differs between compounds; nearly all actives have a fitted effect of over 15% in size)
Estrogen receptor (Homo sapiens), sequence (P03372 whole entry, looked up): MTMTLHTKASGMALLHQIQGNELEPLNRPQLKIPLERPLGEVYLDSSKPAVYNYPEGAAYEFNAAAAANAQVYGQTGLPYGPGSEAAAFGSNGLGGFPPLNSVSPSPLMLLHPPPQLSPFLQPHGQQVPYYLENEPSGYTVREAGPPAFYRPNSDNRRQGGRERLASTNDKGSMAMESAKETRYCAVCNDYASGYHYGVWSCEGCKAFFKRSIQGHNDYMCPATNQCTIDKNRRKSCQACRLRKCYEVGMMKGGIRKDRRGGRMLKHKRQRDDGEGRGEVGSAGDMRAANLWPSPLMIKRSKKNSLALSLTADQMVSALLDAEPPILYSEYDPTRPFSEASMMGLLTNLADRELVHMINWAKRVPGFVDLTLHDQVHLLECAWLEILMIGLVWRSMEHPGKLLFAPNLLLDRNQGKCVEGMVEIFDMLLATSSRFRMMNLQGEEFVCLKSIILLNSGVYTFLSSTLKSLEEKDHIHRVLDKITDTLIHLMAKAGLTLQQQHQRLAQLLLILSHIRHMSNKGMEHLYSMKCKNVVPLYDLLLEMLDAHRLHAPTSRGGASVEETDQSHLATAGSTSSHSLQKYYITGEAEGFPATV
Outline: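 Agonist-mode confirmation in the presence of the ER antagonist ICI-182,780 at 10.0nM final. Breast-derived VM7Luc4E2 reporter cells were exposed to compounds for 22hr, and ERE-driven luciferase was quantified by luminescence.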

[14] = qHTS assay to identify small molecule agonists or antagonists of the thyroid stimulating hormone receptor (TSHR) signaling pathway - wild type cell line counter screen (AID 1259384; calls by dose curve)
Outline: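 Wild-type HEK293 cells were plated 18 h at 37 C/5% CO2, pin-dosed with compound plus Ro20-1724 medium, held 30 min at room temperature, then given cAMP-d2 and anti-cAMP-cryptate; fluorescence was read after 1 h. Fifteen concentrations, triplicate.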

[15] = molecular target: Thyrotropin receptor (Homo sapiens) (UniProt P16473); assay: qHTS assay to identify small molecule antagonists of the thyroid stimulating hormone receptor (TSHR) signaling pathway (AID 1259385; calls by dose curve; also: nearly all actives have a fitted effect of over 20% in size; also: potency is read from the fitted curve at half-maximal effect)
Thyrotropin receptor (Homo sapiens), sequence (P16473 whole entry, looked up): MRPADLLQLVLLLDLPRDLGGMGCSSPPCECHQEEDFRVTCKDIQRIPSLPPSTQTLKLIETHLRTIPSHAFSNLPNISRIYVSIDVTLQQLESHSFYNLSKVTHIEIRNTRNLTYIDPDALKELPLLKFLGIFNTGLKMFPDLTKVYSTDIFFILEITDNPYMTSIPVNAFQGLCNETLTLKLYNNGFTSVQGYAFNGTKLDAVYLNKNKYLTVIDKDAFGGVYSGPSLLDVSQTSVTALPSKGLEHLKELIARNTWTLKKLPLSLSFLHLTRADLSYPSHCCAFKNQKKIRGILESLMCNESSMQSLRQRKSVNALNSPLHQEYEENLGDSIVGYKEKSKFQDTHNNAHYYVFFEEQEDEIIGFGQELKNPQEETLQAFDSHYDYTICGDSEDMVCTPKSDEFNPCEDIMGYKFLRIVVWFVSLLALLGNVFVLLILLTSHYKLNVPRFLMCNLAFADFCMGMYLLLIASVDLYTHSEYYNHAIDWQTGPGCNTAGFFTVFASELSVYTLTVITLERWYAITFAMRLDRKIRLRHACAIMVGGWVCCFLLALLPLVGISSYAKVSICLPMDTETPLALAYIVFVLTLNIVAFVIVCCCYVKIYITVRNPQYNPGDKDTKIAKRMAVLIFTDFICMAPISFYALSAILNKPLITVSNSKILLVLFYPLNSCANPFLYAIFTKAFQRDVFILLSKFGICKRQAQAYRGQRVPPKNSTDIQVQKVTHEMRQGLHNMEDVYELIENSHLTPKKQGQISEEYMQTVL
Outline: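 TSHR-HEK293 cells were plated and held 18 h at 37C/5% CO2, then given compound plus Ro20-1724 and stimulated with TSH at 1.5 ng/mL final. After 30 min at room temperature, cAMP was detected with cAMP-d2/anti-cAMP-cryptate (1 h) by fluorescence.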

[16] = molecular target: Progesterone receptor (Homo sapiens) (UniProt P06401); assay: qHTS assay to identify small molecule antagonists of the progesterone receptor (PR) signaling pathway (AID 1346795; active = well fitted inhibition curve with a large enough effect in the signal ratio in the repeat runs, not every such curve was filed as active; the % refers to the signal ratio; also: potency is read from the fitted curve at half-maximal effect)
Outline: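 Antagonist mode with agonist R5020 at 1 nM final and 16 hr incubation at 37C. Reporter was beta-lactamase driven by UAS in HEK293T (PR-UAS-bla), 2% charcoal-stripped serum; signal from LiveBLAzer FRET substrate, 2 hr at room temperature.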

[17] = qHTS assay to identify small molecule agonists of the progesterone receptor (PR) signaling pathway - cell viability counter screen (AID 1346799; calls by dose curve; also: nearly all actives have a fitted effect of over 45% in size)
Outline: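 Cytotoxicity measured by CellTiter-Glo luminescence (30 min, RT) in the same wells as the PR beta-lactamase agonist read. Those HEK293T cells had 16 h compound treatment at 37 C in 2% charcoal-stripped FBS medium.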

[18] = molecular target: Thyrotropin-releasing hormone receptor (Homo sapiens) (UniProt P34981); assay: qHTS assay to identify small molecule agonists of the thyrotropin-releasing hormone receptor (TRHR) signaling pathway (AID 1346891; calls by dose curve; also: series mostly up to about 58 µM)
Thyrotropin-releasing hormone receptor (Homo sapiens), sequence (P34981 whole entry, looked up): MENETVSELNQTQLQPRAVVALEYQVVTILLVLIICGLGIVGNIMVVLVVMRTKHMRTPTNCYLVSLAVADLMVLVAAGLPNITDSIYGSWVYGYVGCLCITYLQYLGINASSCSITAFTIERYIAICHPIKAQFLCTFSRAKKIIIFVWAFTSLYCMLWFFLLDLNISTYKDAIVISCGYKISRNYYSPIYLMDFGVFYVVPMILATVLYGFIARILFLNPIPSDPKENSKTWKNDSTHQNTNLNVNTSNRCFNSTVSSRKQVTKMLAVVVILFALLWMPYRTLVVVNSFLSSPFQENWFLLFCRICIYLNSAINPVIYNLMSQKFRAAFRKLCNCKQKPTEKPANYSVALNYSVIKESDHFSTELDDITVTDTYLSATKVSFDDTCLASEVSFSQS
Outline: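 Agonist-mode intracellular calcium readout: kinetic fluorescence over 3 min at 1 s intervals after compound addition to TRHR-HEK293 cells (18 h seeded, 2 h dye-loaded at 37 C). Fifteen concentrations, triplicates.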

[19] = molecular target: Thyrotropin-releasing hormone receptor (Homo sapiens) (UniProt P34981); assay: qHTS assay to identify small molecule antagonists of the thyrotropin-releasing hormone receptor (TRHR) signaling pathway (AID 1346877; active = well fitted inhibition curve with a large enough effect in the repeat runs, not every such curve was filed as active; also: series mostly up to about 51 µM)
Outline: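 Antagonism is measured as suppression of the calcium response to 1 nM TRH in TRHR-HEK293 cells that have been dye-loaded for 2 h at 37 °C after overnight plating. Each compound is tested at 15 concentrations in triplicate.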

[20] = molecular target: Androgen receptor (Homo sapiens) (UniProt P10275); assay: qHTS assay to identify small molecule agonists of the androgen receptor (AR) signaling pathway in the presence of an antagonist (AID 1259381; calls by dose curve; also: nearly all actives have a fitted effect of over 15% in size)
Androgen receptor (Homo sapiens), sequence (P10275 whole entry, looked up): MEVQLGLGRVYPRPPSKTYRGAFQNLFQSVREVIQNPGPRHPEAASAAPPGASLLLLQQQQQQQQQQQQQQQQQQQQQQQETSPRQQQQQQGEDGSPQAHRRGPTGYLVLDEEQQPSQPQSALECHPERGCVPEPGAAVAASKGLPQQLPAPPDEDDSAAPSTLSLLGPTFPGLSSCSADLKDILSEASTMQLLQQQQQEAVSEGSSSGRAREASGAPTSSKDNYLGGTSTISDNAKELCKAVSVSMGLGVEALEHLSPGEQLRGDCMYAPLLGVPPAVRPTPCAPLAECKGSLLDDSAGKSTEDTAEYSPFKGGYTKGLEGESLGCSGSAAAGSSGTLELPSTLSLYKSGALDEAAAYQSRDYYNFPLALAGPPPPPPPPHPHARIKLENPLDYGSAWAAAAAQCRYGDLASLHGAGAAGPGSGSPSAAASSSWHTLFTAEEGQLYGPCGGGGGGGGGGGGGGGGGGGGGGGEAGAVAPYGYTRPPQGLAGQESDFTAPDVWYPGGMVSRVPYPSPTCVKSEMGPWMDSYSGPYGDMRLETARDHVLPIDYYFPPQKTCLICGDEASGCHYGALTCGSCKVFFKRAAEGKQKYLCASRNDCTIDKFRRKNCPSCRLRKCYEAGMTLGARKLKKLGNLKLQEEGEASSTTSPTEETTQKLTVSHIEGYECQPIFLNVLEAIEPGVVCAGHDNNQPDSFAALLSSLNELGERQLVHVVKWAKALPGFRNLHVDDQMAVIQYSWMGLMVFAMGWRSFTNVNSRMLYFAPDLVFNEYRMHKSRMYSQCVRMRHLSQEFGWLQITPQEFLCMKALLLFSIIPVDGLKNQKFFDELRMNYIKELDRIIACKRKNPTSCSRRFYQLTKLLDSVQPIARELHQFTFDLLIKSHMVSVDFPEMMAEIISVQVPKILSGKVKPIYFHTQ
Outline: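 Agonist-mode confirmation screen: human MDA-kb2 cells stably expressing luciferase under an MMTV promoter bearing AR and GR response elements, co-treated with 3.0uM nilutamide (final). Luminescence measured after 16hr compound incubation.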

Measured: Potency

Cc1cc(Nc2ccc(O)cc2)ccc1N
active: [3] 24.2 µM | [4] 27.2 µM | [6] 30.5 µM | [12] 30.5 µM
inactive: [1] | [2] | [5] | [7] | [8] | [9] | [10] | [11]

CCOCN(C(=O)CS(=O)(=O)O)c1c(C)cccc1CC
inactive: [1] | [2] | [3] | [4] | [13] | [14] | [15] | [6] | [7] | [16] | [8] | [17] | [9] | [10] | [11] | [18] | [12]

CSc1c(Cl)c(Cl)c(Cl)c(Cl)c1Cl
inactive: [1] | [2] | [3] | [5] | [14] | [6] | [7] | [16] | [8] | [10] | [11] | [19] | [18] | [12]

c1ccc(Nc2cccc3ccccc23)cc1
inactive: [1] | [3] | [13] | [14] | [15] | [6] | [8] | [17] | [10] | [11] | [19] | [18]
active: [2] 31 µM and 54.5 µM | [4] 54.5 µM | [16] 13.9 µM

C=CC(=C)CCC=C(C)C
inactive: [1] | [2] | [3] | [4] | [5] | [6] | [7] | [9] | [10] | [11]
active: [8] 54.5 µM

C=C(C)C(=O)OCCC[Si](Cl)(Cl)Cl
inactive: [1] | [2] | [3] | [4] | [5] | [14] | [6] | [7] | [16] | [8] | [9] | [10] | [11] | [12]

CCc1ccc(O)c(C(C)(C)C)c1
inactive: [1] | [2] | [3] | [13] | [14] | [6] | [7] | [8] | [9] | [11] | [19] | [18] | [12]

CN(C)c1ccc(N=Nc2ccccc2C(=O)O)cc1
inactive: [1] | [4] | [13] | [9] | [10] | [11] | [19] | [18]
active: [2] 15.4 µM | [3] 68.6 µM | [16] 15.4 µM | [12] 61.1 µM

CCCCCCCC(C)=O
inactive: [1] | [2] | [3] | [4] | [13] | [14] | [15] | [6] | [7] | [16] | [8] | [17] | [9] | [10] | [11] | [12]

CN(Cc1cc(Br)cc(Br)c1N)C1CCCCC1
inactive: [1] | [2] | [3] | [5] | [13] | [14] | [6] | [7] | [8] | [9] | [10] | [11] | [19] | [18] | [12]
active: [15] 29.8 µM

Cc1cn[nH]c1
inactive: [1] | [2] | [3] | [20] | [13] | [14] | [15] | [7] | [16] | [8] | [17] | [9] | [10] | [11]

O=C(O)CCCCCCC(=O)O
inactive: [1] | [2] | [3] | [4] | [5] | [14] | [15] | [6] | [7] | [16] | [8] | [17] | [9] | [10] | [11] | [18] | [12]

CC(=O)Oc1ccc(C2(c3ccc(OC(C)=O)cc3)Oc3ccccc3NC2=O)cc1
inactive: [1] | [3] | [5] | [13] | [14] | [6] | [9] | [10] | [11] | [19] | [18] | [12]
active: [2] 1.88 µM | [16] 21.1 µM

COC(=O)CC(C)CCC=C(C)C (stereo not drawn)
inactive: [1] | [2] | [3] | [4] | [5] | [13] | [7] | [8] | [17] | [9] | [10] | [11] | [19] | [18] | [12]

CCc1cccc(CC)c1N(COC)C(=O)CS(=O)(=O)O
inactive: [1] | [2] | [3] | [4] | [13] | [14] | [7] | [16] | [8] | [17] | [10] | [11] | [18]

C[Si](C)O[Si](C)C
inactive: [1] | [2] | [3] | [4] | [13] | [14] | [6] | [7] | [16] | [8] | [17] | [9] | [10] | [11] | [12]

From PubChem BioAssay (Tox21)
